Screening data from PubChem BioAssay.
In the library only some 11% were active in any assay of this set; here they are far more common.
BAZ2B block: blocks human BAZ2B | Q9UIF8 | AlphaScreen BAZ2B-H3K14Ac peptide displacement | Potency, µM (titrated, usually from 114 µM), hits mostly inhibitors | 4.4% of 360,000 active; also: nearly all actives have a fitted effect of over 60% in size
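AlphaScreen luminescence quantifies BAZ2B engagement of H3K14Ac peptide; the protein and biotinylated peptide are both at 50 nM final, buffer PBS pH 7.4 with 0.01% Tween-20, all steps at room temperature.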
VDR inhibitor: inhibitors of human vitamin D receptor. Potency, µM, usual class: inhibitors. P11473. AID 504847. VDR-SRC2-3 peptide fluorescence polarization, 2 h. 0.93% of 400,000 active
Target sequence (P11473 whole entry, looked up): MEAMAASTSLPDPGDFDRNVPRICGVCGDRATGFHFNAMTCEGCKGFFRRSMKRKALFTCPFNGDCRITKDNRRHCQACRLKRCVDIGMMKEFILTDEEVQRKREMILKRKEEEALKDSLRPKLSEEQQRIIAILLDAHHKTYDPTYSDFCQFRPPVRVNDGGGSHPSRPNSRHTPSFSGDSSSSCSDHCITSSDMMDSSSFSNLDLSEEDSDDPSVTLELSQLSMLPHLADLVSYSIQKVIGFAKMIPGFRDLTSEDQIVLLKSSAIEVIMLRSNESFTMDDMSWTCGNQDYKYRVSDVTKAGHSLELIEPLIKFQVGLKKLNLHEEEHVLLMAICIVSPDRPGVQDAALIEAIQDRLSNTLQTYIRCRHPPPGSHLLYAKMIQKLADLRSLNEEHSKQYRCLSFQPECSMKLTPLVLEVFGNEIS
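Inhibition of the VDR/SRC2-3 peptide interaction is quantified by fluorescence polarization. Compounds (23 nl, pintool) incubate with the reagents for 2 hours at ambient room temperature.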
JMJD2A Tudor: blocks the human JMJD2A Tudor domain; AlphaScreen JMJD2A-Tudor / H3K4me3 peptide binding; Potency, µM (top dose mostly 114 µM), most hits filed as inhibitors; 4.4% of 390,000 active; also: nearly all actives have a fitted effect of over 50% in size
PLK1 PBD block: PLK1 (human) polo-box domain binding inhibition | P53350 | Plk1 PBD binding of FITC phosphopeptide, fluorescence polarization | Potency, µM, actives largely listed as inhibitors | 2.8% of 360,000 active | AID 720504; also: series mostly up to about 57 µM; nearly all actives have a fitted effect of over 65% in size
HP1b binding inh: HP1-beta chromodomain-methylated histone interaction inhibition; P83916; AlphaScreen HP1-beta / biotin-H3K9me3 peptide binding; Potency, µM (top dose mostly 114 µM), most hits filed as inhibitors; 0.56% of 390,000 active; AID 540317; also: nearly all actives have a fitted effect of over 70% in size
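AlphaScreen: HP1-beta (50 nM) preformed 30 min with biotin-H3(1-18)K9me3 peptide (50 nM) in PBS pH 7.4, 0.01% Tween-20. Compound added for 30 min at RT, then streptavidin donor/nickel chelate acceptor beads (10 ug/mL) for 30 min.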
G9a block: G9a (human) methyltransferase inhibition. Q96KQ7. AID 504332. 8.8% of 350,000 active. Potency, µM (doses to about 102 µM), actives largely listed as inhibitors. G9a H3K9 monomethylation, AlphaScreen, 2 h; also: nearly all actives have a fitted effect of over 75% in size
Target sequence (Q96KQ7 913-1193 limits assumed): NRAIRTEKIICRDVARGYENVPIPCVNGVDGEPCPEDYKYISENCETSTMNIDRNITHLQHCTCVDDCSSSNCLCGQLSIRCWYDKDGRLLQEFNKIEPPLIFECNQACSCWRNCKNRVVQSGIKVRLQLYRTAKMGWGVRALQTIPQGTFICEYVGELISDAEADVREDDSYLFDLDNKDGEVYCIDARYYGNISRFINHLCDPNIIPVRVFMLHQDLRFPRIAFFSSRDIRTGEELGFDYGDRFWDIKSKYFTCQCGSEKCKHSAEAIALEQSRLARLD
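Methyltransferase reactions run at room temperature for 2 h (20 nM enzyme, 500 nM biotin-H3K9 peptide, 20 uM SAM) after a 15 min compound preincubation; product detected by AlphaScreen beads and anti-H3K9me1 antibody.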
Large screens that a line does not name were inactive. Calls follow the shape of the dose curve; as a rule, active = well fitted curve in the direction sought with a large enough effect; inconclusive = small, poorly fitted or top-dose-only effect, or another doubt; inactive = no such curve, though single readings can be large; an effect the other way counts as inactive or inconclusive.

COc1ccc(OC)c(NC(=O)C2CCN(Cc3cnn(-c4ccccc4)c3-n3cccc3)CC2)c1	BAZ2B block inconclusive, JMJD2A Tudor 50µM, HP1b binding inh inconclusive, G9a block 45µM
Cc1ccc(Cc2ccc(C(=O)NNC(N)=S)o2)cc1	PLK1 PBD block 27µM, G9a block 56µM
S=c1[nH]nc(Cc2noc3ccccc23)n1-c1ccc(Cl)cc1	JMJD2A Tudor inconclusive, G9a block 1.4µM
OC(c1cc(Cl)cc(Cl)c1)c1ncc(-c2ccccc2F)[nH]1 (stereo not given)	none (no result: BAZ2B block, VDR inhibitor, JMJD2A Tudor, HP1b binding inh, G9a block)
CCOc1ccc2nc(N(CCCN(C)C)C(=O)c3ccc(S(=O)(=O)N4CCCC4)cc3)sc2c1	BAZ2B block inconclusive, G9a block inconclusive
COC(=O)c1ccccc1NC(=O)N1CCN(c2ccc(OC)cc2)CC1	BAZ2B block inconclusive, JMJD2A Tudor inconclusive, HP1b binding inh inconclusive, G9a block 40µM
CCN1CCN(c2cc(=O)n(-c3cc(Cl)ccc3C)c(=O)[nH]2)CC1	G9a block 50.1µM
COC(=O)C1CCN(S(=O)(=O)CCNC(=O)c2ccccc2)CC1	none (no result: BAZ2B block, VDR inhibitor, JMJD2A Tudor, HP1b binding inh, G9a block)
CCOC(=O)C(C)Sc1nc2c(c(-c3cccs3)c1C#N)CCC2 (stereo not given)	none
O=C(NS(=O)(=O)c1ccccc1)c1ccccc1O	PLK1 PBD block 24µM
CC(=O)NC(=S)NNC(=O)COc1ccc(Br)cc1	JMJD2A Tudor 25µM, PLK1 PBD block 27µM, G9a block 1.8µM
Cc1ccc(/C=C2\SC(=S)N(C(Cc3ccccc3)C(=O)O)C2=O)cc1 (stereo not given)	BAZ2B block inconclusive, VDR inhibitor 50µM, JMJD2A Tudor inconclusive, PLK1 PBD block inconclusive, G9a block inconclusive
O=C(c1ccc(Br)o1)N1N=C(c2ccc(Cl)cc2)CC1c1ccco1 (stereo not given)	BAZ2B block inconclusive, VDR inhibitor inconclusive, JMJD2A Tudor inconclusive, HP1b binding inh inconclusive, G9a block 50µM
COc1ccc(/C=C/C(=O)c2cc(O)ccc2O)cc1	VDR inhibitor 7.9µM, G9a block inconclusive (no result: BAZ2B block, JMJD2A Tudor, PLK1 PBD block, HP1b binding inh)
Cc1oc(-c2ccccc2F)nc1CSCC(=O)NC1CCC(C)CC1 (stereo not given)	none
Cc1ccc(NC(=S)NCC(O)c2ccccc2)c(C)c1 (stereo not given)	none
COc1ccc(-c2nnc3n2N=C(c2ccccc2OC)CS3)cc1OC	none (no result: BAZ2B block, VDR inhibitor, PLK1 PBD block, HP1b binding inh, G9a block)
COc1ccc(-c2cc(C(=O)O)c(C)o2)cc1OC	none
NC(=O)Nn1c(CCC(=O)O)ccc1-c1ccc(Br)cc1	JMJD2A Tudor inconclusive, G9a block inconclusive
O=[N+]([O-])c1ccc(CSc2nnc(Cc3ccccc3)o2)cc1	PLK1 PBD block inconclusive, G9a block 44.7µM
COc1ccc(-n2c(Cc3cccn3C)nnc2SCC(=O)Nc2ccccc2C)cc1	G9a block inconclusive
O=C(CNC1=NCCC1)c1ccc(Cl)cc1	G9a block 28µM
COc1ccc(S(=O)(=O)N2CCN(C(=S)Nc3ccc(S(N)(=O)=O)cc3)CC2)cc1	G9a block 79µM
Cn1ncc(Cl)c1C(=O)N/N=C/c1cccc(OC2CSC2)c1	BAZ2B block 79µM
COc1ccc(C(C[N+](=O)[O-])c2c(C)cc3ccccn23)cc1 (stereo not given)	BAZ2B block inconclusive, JMJD2A Tudor inconclusive, G9a block 35µM
CCCCN(C(=O)c1ccc(Br)o1)C1CCS(=O)(=O)C1 (stereo not given)	G9a block 50.1µM
O=C(NCc1ccc(Cl)cc1)c1ccc2c(c1)N(Cc1ccccc1F)C(=O)c1ccccc1S2=O (stereo not given)	none (no result: PLK1 PBD block)
COc1ccc(NC(=S)Nc2ncccc2C)c(OC)c1	BAZ2B block 40µM, JMJD2A Tudor 50µM, PLK1 PBD block inconclusive, HP1b binding inh inconclusive, G9a block inconclusive
O=[N+]([O-])c1ccc2c(c1)/C(=N\O)c1ccccc1-2	none
COc1cc(/C=C2\SC(=S)N(Nc3ccccc3)C2=O)ccc1O	BAZ2B block 40µM, JMJD2A Tudor 45µM, HP1b binding inh 50µM, G9a block inconclusive
Cc1cc(C)c(C)c(C(=O)c2ccccc2C(=O)O)c1C	none (no result: G9a block)
C=CCOc1cccc(C2C(C(=O)c3cc4ccccc4o3)=C(O)C(=O)N2c2cc(C)on2)c1 (stereo not given)	JMJD2A Tudor inconclusive, PLK1 PBD block inconclusive, G9a block 40µM
Oc1cccc(/C=N/N2CCN(C3c4ccccc4-c4ccccc43)CC2)c1	BAZ2B block inconclusive, JMJD2A Tudor 40µM, HP1b binding inh inconclusive, G9a block inconclusive
CCCOP(=O)(c1ccc(N(C)C)cc1)C(O)c1cc(OC)ccc1OC (stereo not given)	none
CCOc1ccc(N2Cc3ccccc3C2)cc1	G9a block 2.5µM (no result: BAZ2B block)
O=C(O)Cn1ncc2c1-c1ccoc1CC2	BAZ2B block inconclusive, JMJD2A Tudor 56.2µM, G9a block 11.2µM
COc1ccc(N2CCN(C(=O)c3ccccc3NS(=O)(=O)c3ccc(C)cc3)CC2)cc1	BAZ2B block inconclusive, JMJD2A Tudor inconclusive, G9a block 50µM
O=C(c1ccco1)N1CCC(c2nc3c(nnn3Cc3c(Cl)cccc3Cl)c(=O)[nH]2)CC1	G9a block inconclusive
CC(C)(C)NC(=O)c1ccccc1NC(=O)C1CCCO1 (stereo not given)	none
CCOC(=O)CN1C(=O)C(O)=C(C(C)=O)C1c1ccccc1 (stereo not given)	BAZ2B block 79.4µM, JMJD2A Tudor inconclusive
CN(Cc1ccncn1)C(=O)CC1C(=O)NCCN1Cc1cccc(Oc2ccccc2)c1 (stereo not given)	G9a block inconclusive
Cc1cc(C)c(S(=O)(=O)N2CCCCC2C(=O)O)c(C)c1 (stereo not given)	none
CC(C)(C)OC(=O)N1CCCC1C(=O)NC1COC2CC(n3cc(F)c(=O)[nH]c3=O)OC12 (stereo not given)	none (no result: BAZ2B block, PLK1 PBD block, G9a block)
COc1ccc(CCn2c(=S)[nH]c3ccc(N4CCOCC4)cc3c2=O)cc1OC	PLK1 PBD block inconclusive, G9a block 18µM
